Values without a mark were called inactive. Inconclusive results are not listed. Entries that show only a call come without a potency. Calls of active or inactive are those of the source. Unless noted, the call rests on the fitted dose curve; in most records, active means well fitted curve in the direction sought with a large enough effect in the repeat runs; inconclusive means weak or mixed curves; inactive means no such curve, though single readings can be large; an effect the other way counts as inactive or inconclusive.
Legend:
[1] = molecular target: Thyrotropin receptor (Homo sapiens) (UniProt P16473); experiment: qHTS assay to identify small molecule agonists of the thyroid stimulating hormone receptor (TSHR) signaling pathway (AID 1224843; calls by dose curve; further: nearly all actives have a fitted effect of over 45% in size)
Chain of Thyrotropin receptor (Homo sapiens) (P16473 whole entry, looked up): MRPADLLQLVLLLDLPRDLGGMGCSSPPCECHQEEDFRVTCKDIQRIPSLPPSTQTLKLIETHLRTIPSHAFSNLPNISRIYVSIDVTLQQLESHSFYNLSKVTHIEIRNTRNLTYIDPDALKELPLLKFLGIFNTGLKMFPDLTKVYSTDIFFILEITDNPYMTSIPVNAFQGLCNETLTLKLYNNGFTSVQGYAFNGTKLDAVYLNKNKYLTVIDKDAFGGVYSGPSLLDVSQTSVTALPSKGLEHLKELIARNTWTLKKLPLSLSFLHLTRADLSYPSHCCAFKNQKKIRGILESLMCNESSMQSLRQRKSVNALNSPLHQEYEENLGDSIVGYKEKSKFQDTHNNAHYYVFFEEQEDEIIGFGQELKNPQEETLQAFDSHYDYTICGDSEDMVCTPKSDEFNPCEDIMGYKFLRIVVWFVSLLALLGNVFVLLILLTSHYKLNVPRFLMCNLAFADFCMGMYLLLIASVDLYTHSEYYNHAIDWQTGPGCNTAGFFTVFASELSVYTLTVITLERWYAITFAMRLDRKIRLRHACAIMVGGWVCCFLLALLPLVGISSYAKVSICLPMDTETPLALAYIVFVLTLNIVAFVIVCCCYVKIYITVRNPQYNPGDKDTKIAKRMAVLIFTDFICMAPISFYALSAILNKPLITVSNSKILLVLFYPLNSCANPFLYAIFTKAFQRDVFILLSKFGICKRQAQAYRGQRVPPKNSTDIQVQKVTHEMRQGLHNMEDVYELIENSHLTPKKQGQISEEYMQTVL
In short: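 Using 15 concentrations per compound in triplicate, cAMP production was monitored in TSHR-HEK293 cells after 30 min compound incubation at RT; HTRF reagents followed, with fluorescence intensity recorded after 1 h.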

[2] = qHTS assay to identify small molecule agonists of H2AX (AID 1224845; active means well fitted activation curve with a large enough effect in the signal ratio in the repeat runs, not every such curve was filed as active; the % refers to the signal ratio)
In short: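 Wild-type CHO-K1 cells plated overnight, then exposed 3 hr at 37C to compounds at 15 concentrations (0.76% DMSO). Lysed, then HTRF anti-pH2AX(S139)-cryptate/anti-H2AX-d2 detection after 24 hr at room temperature; emissions 665 and 620 nm.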

[3] = qHTS assay to identify small molecule agonists of H2AX - cell viability counter screen (AID 1224847; calls by dose curve; further: top concentration of the series differs between compounds; nearly all actives have a fitted effect of over 30% in size)
In short: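 Wild-type CHO-K1 cells (10% FBS medium) were plated overnight at 37C, exposed to compounds at 15 concentrations for 3 hr at 37C (0.76% DMSO final), and viability was read as CellTiter-Glo luminescence after 30 min at room temperature.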

[4] = qHTS assay to identify small molecule agonists of the estrogen related receptor (ERR) signaling pathway from Tox21 library (AID 1224849; calls by dose curve; further: nearly all actives have a fitted effect of over 15% in size); conditions: ERR reporter cell line, ONE-Glo luciferase, 18 h; at 92.4 µM (top of the series) unless noted
In short: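 Cells carrying the ERR reporter were plated and allowed to settle for 6 h, exposed to library compounds for 18 h at 37 C, then lysed with ONE-Glo and luminescence measured.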

[5] = qHTS RealTime-Glo MT Cell Viability Assay in HepG2 cells - 24 hour (AID 1224867); further: nearly all actives have a fitted effect of over 50% in size
In short: (§1)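 Luminescence read-out: viable HepG2 cells reduce a prosubstrate to a NanoLuc substrate, giving a signal proportional to live cell number. Reads taken at 0, 8, 16, 24, 32 and 40 h of compound exposure at 37 C.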

[6] = qHTS RealTime-Glo MT Cell Viability Assay in HEK293 cells - 32 hour (AID 1224868); further: nearly all actives have a fitted effect of over 50% in size; further: potency means the concentration at half of the fitted maximal effect
In short: (§2)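 Nonlytic real-time viability readout: viable cells convert prosubstrate to NanoLuc substrate, giving luminescence proportional to live cell number. HEK293, 600 cells/well, compound added after 5 h, continuous culture at 37 C.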

[7] = A CellTox Green Cytotoxicity Assay to monitor cytotoxicity in HEK293 cells - 0 hour (AID 1224869); further: nearly all actives have a fitted effect of over 50% in size
In short: (§3)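 Cells (HEK293, 600/well) and dye reagent are dispensed together. After 5 h at 37 C, 23 nL compound is pinned in. Plates stay at 37 C for 40 h with fluorescence read at 0h, 8h, 16h, 24h, 32h and 40h.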

[8] = qHTS RealTime-Glo MT Cell Viability Assay in HepG2 cells - 40 hour (AID 1224870); further: nearly all actives have a fitted effect of over 50% in size
In short: (§4)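 HepG2 cells mixed with RealTime-Glo MT reagents (NanoLuc plus cell-permeant prosubstrate) were seeded at 600 cells/well, incubated 5 h at 37 C/5% CO2, then pinned with compounds in DMSO; nonlytic luminescence tracked viability during 40 h treatment.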

[9] = A CellTox Green Cytotoxicity Assay to monitor cytotoxicity in HEK293 cells - 40 hour (AID 1224871); further: nearly all actives have a fitted effect of over 45% in size
In short: as §3

[10] = qHTS RealTime-Glo MT Cell Viability Assay in HEK293 cells - 16 hour (AID 1224872)
In short: as §2

[11] = qHTS RealTime-Glo MT Cell Viability Assay in HepG2 cells - 8 hour (AID 1224873); further: nearly all actives have a fitted effect of over 55% in size
In short: as §4

[12] = qHTS RealTime-Glo MT Cell Viability Assay in HEK293 cells - 40 hour (AID 1224874); conditions: RealTime-Glo luminescence; max response: hits give low values; further: nearly all actives have a fitted effect of over 50% in size; further: potency means the concentration at half of the fitted maximal effect
In short: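 Real-time viability in HEK293: signal arises when living cells convert a prosubstrate for NanoLuc in the medium, so luminescence tracks viable cell number. Compound (23 nL, DMSO) added 5 h post-seeding; kinetic reads at 0–40 h, 37 C.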

[13] = A CellTox Green Cytotoxicity Assay to monitor cytotoxicity in HEK293 cells - 24 hour (AID 1224875); further: nearly all actives have a fitted effect of over 45% in size
In short: as §3

[14] = A CellTox Green Cytotoxicity Assay to monitor cytotoxicity in HepG2 cells - 16 hour (AID 1224876); further: nearly all actives have a fitted effect of over 45% in size
In short: (§5)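 Cells and non-lytic dye reagent are dispensed together (600 HepG2 cells/well) and incubated 5 h before DMSO compound transfer. Kinetic fluorescence is then recorded in the same wells during 40 h at 37 C.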

[15] = A CellTox Green Cytotoxicity Assay to monitor cytotoxicity in HepG2 cells - 40 hour (AID 1224879); further: nearly all actives have a fitted effect of over 40% in size
In short: as §5

[16] = A CellTox Green Cytotoxicity Assay to monitor cytotoxicity in HepG2 cells - 24 hour (AID 1224878); further: nearly all actives have a fitted effect of over 45% in size
In short: as §5

[17] = qHTS assay to identify small molecule agonists of the hypoxia (HIF-1) signaling pathway (AID 1224846; active means well fitted activation curve with a large enough effect in the signal ratio in the repeat runs, not every such curve was filed as active; the % refers to the signal ratio)
In short: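 Compounds from the Tox21 10K library, dissolved in DMSO, are tested for induction of a hypoxia response element–controlled beta-lactamase reporter in ME-180 cells. Exposure lasts 17 hrs at 37C after a 5 hr settling period, followed by CCF4-AM FRET substrate.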

[18] = qHTS RealTime-Glo MT Cell Viability Assay in HepG2 cells - 32 hour (AID 1224877); further: nearly all actives have a fitted effect of over 55% in size
In short: as §1

[19] = qHTS assay to identify small molecule antagonists of the estrogen related receptor (ERR) signaling pathway from Tox21 library (AID 1224848); further: nearly all actives have a fitted effect of over 50% in size
In short: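 Tox21 10K compounds in DMSO tested for ERR pathway antagonism in NTP's ERR cell line; 18 h, 37 C exposure; ONE-Glo luminescence.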

Row | Structure (SMILES) | Potency [1] | outcome [2] | Potency [3] | activity change, positive = activation [4] | outcome [5] | Potency [6] | outcome [7] | outcome [8] | Potency [9] | Potency [10] | outcome [11] | max response [12] [%] | outcome [13] | outcome [14] | Potency [15] | outcome [16] | outcome [17] | outcome [18] | Potency [12] | Potency [19]
1 | O=C(NCC(O)CO)c1c(I)c(C(=O)NCC(O)CO)c(I)c(N(CCO)C(=O)CO)c1I (stereo unspecified) | inactive | inactive | inactive | 5.02% [at 42.5 µM] | inactive | inactive | inactive | inactive | inactive | inactive | inactive | 8.98 | inactive | inactive | inactive |  |  |  |  | 
2 | CCCCNc1ccc(C(=O)OCCN(C)C)cc1 | inactive | inactive | inactive |  | inactive | inactive | inactive | inactive | inactive | inactive | inactive | -3.43 | inactive |  | inactive | inactive |  |  |  | 
3 | CC(C)(C)c1cc(CCC(=O)NN)cc(C(C)(C)C)c1O | inactive | inactive |  | -9% | inactive | inactive | inactive |  | inactive | inactive | inactive | -14 | inactive | inactive |  |  | inactive | inactive |  | 
4 | CCc1ccc(C=O)cc1 | inactive | inactive | inactive | 5.25% | inactive |  | inactive | inactive | inactive | inactive | inactive | -4.49 | inactive | inactive | inactive | inactive | inactive | inactive |  | 
5 | C=C1CC/C=C(\C)CC[C@@H]2[C@@H]1CC2(C)C | inactive | inactive | inactive | 0.265% | inactive | inactive | inactive | inactive | inactive | inactive | inactive | 2.22 | inactive | inactive | inactive | inactive | inactive | inactive |  | 
6 | CCCCCCOc1ccccc1C(N)=O | inactive | inactive | inactive |  | inactive | 16.9 µM (active) | inactive | inactive | inactive |  | inactive |  | inactive | inactive |  | inactive | inactive | inactive | 10.7 µM (active) | 
7 | COc1ccc(OC)c(Cl)c1 | inactive | inactive | inactive | -2.23% | inactive | inactive | inactive | inactive | inactive |  | inactive | 5.92 | inactive | inactive | inactive | inactive | inactive | inactive |  | inactive
